MITF inhib: inhibitors of MITF, primary screen, MITF inhibitor project, cell-based, luminescence. TRPM1 promoter luciferase, 24 h. inhibition, % (test concentration not listed). actives 0.28% (n = 37,000). AID 2240, 2010; in the data active means inhibition above about 85%; inconclusive means no clear call, values can overlap the other calls; inactive means below about 68%;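 further: human melanocyte line stably carrying TRPM1 promoter luciferase reporter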
Hedgehog inh: Hedgehog pathway signaling inhibitors, primary screen, luminescence, Shh-LIGHT2 cells, Gli-luciferase. actives 2.1% (n = 22,000). Shh-LIGHT2 Gli-luciferase reporter, 30 h. AID 2313, 2010. inhibition, % (test concentration not listed);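 active means mean inhibition across valid replicates above about 65%, limit read from the data; inconclusive means mean under the limit, yet half or more replicates past it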;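 further: pathway switched on by Shh-conditioned medium diluted 1 in 25 in low serum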
NOMO-1 viab: NOMO-1 AML cell viability reduction, primary screen, STK33 inhibitor project, CellTiter-Glo luminescence; NOMO-1 AML viability, 72 h; inhibition, % (test concentration not listed); actives 7.5% (n = 37,000); in the data active means inhibition above about 80%; inconclusive means no clear call, values can overlap the other calls
Large screens that a line does not name were inactive. Compounds with a hit are over-represented: about 8.1% of the library has one in this group of screens.

COC(=O)c1ccccc1NC(=O)Cn1nc(C(F)(F)F)c2c1CCCCC2	none (no result: Hedgehog inh)
COc1ccccc1NC(=O)CSc1nc(-c2ccc(Cl)cc2)cc(C(F)(F)F)n1	NOMO-1 viab inconclusive (no result: Hedgehog inh)
O=C(CC1(O)C(=O)N(Cc2cccc3ccccc23)c2ccccc21)c1ccccc1[N+](=O)[O-] (stereo not given)	NOMO-1 viab 114.5 (no result: Hedgehog inh)
COC(=O)c1c(NC(=O)CC2Nc3cccc4cccc(c34)NC2=O)sc2c1CCCC2 (stereo not given)	none (no result: Hedgehog inh)
COc1ccc(S(=O)(=O)N(C)CC(=O)Nc2ccc(Br)cc2F)cc1	none (no result: Hedgehog inh)
CCn1c(SCC(=O)Nc2ccc(F)cc2F)nnc1-c1ccccc1OC	none (no result: Hedgehog inh)
Cc1ccc(C(=O)NC(=O)CSc2nnnn2-c2ccccc2)cc1	none (no result: Hedgehog inh)
COC(=O)c1c(NC(=O)C2CC(=O)NN2Cc2ccccc2)sc2c1CCC2 (stereo not given)	none (no result: Hedgehog inh)
C[C@H]1CN([C@@H](C)CO)C(=O)c2cc(NS(=O)(=O)c3ccccc3)ccc2O[C@H]1CN(C)Cc1ccc(Cl)c(Cl)c1	none (no result: Hedgehog inh)
C[C@H]1CN([C@@H](C)CO)C(=O)c2cc(NC(=O)Nc3ccc(C(F)(F)F)cc3)ccc2O[C@@H]1CN(C)CC1CCCCC1	none
O=C(Cn1cc(C(=O)c2ccccc2F)c2ccccc21)NCC1CCCO1 (stereo not given)	none (no result: Hedgehog inh)
CNC1CCc2cc(OC)c(OC)c(OC)c2-c2ccc(OC)c(=O)cc21 (stereo not given)	Hedgehog inh 92, NOMO-1 viab 97
Cc1nc(SCC(=O)c2cc3ccccc3oc2=O)c(C#N)c(C)c1C	NOMO-1 viab 110 (no result: Hedgehog inh)
C[C@H]1CN([C@@H](C)CO)C(=O)c2cc(NC(=O)c3ccncc3)ccc2O[C@@H]1CN(C)Cc1ccc(C(F)(F)F)cc1	none (no result: Hedgehog inh)
CN1C(=O)C(O)(CC(=O)c2ccccn2)c2cc(Br)ccc21 (stereo not given)	NOMO-1 viab 117.0 (no result: Hedgehog inh)
O=C(Oc1c(CN2CCOCC2)cc(Cl)c2cccnc12)c1ccc([N+](=O)[O-])cc1	NOMO-1 viab 138.9 (no result: Hedgehog inh)
CC1(C)NCCC12C(=O)N(Cc1ccccc1)c1ccccc12 (stereo not given)	NOMO-1 viab 120
CC(C)NC(=O)Nc1ccc2c(c1)CC(=O)N([C@@H](C)CO)C[C@H](C)[C@@H](CN(C)Cc1ccc(C(=O)Nc3ccccc3N)cc1)O2	none (no result: Hedgehog inh)
COc1ccc(S(=O)(=O)Nc2ccc3c(c2)C(=O)N([C@H](C)CO)C[C@@H](C)[C@H](CN(C)Cc2ccc(Cl)c(Cl)c2)O3)cc1	none (no result: Hedgehog inh)
COc1ccc(Cl)cc1NC(=O)CSc1nnc(-c2ccccc2)n1-c1ccc(C)cc1	none (no result: Hedgehog inh)
Cc1noc(C)c1NC(=O)Nc1cccc2c1O[C@H](CN(C)Cc1ccccc1)[C@@H](C)CN([C@H](C)CO)C2=O	none
C[C@@H]1CN([C@@H](C)CO)C(=O)Cc2cc(NC(=O)Nc3ccc(F)cc3)ccc2O[C@@H]1CN(C)Cc1ccc(C(=O)Nc2ccccc2N)cc1	NOMO-1 viab 113 (no result: Hedgehog inh)
COc1ccc(S(=O)(=O)N(C)C[C@@H]2Oc3ccc(NC(=O)Nc4ccc5c(c4)OCO5)cc3CC(=O)N([C@@H](C)CO)C[C@@H]2C)cc1	none
C[C@@H]1O[C@@H](O[C@H]2[C@H](O[C@H]3CC[C@@]4(C)C(CC[C@]5(C)C4CC=C4[C@@H]6CC(C)(C)CC[C@]6(C(=O)O[C@@H]6O[C@H](CO[C@@H]7O[C@H](CO)[C@@H](O)[C@H](O)[C@H]7O)[C@@H](O)[C@H](O)[C@H]6O)CC[C@]45C)[C@]3(C)CO)OC[C@H](O)[C@@H]2O)[C@H](O)[C@H](O)[C@H]1O (stereo not given in full)	none
O=c1c(Cc2ccc(Br)cc2)csc2ccccc12	none
Cc1ccc([N+](=O)[O-])cc1NC(=O)C1(c2ccccc2)CCN(S(=O)(=O)c2ccccc2)CC1	none (no result: Hedgehog inh)
Cc1ccc(NC(=O)COc2c(C)cc(Cl)cc2Cl)c([N+](=O)[O-])c1	none (no result: Hedgehog inh)
O=C1C(=O)N(Cc2ccco2)C(c2cccc(Oc3ccccc3)c2)C1C(=O)c1cccs1 (stereo not given)	none (no result: Hedgehog inh)
CC1CCc2c(sc3nnn(CC(=O)Nc4cc(Cl)ccc4Cl)c(=O)c23)C1 (stereo not given)	none (no result: Hedgehog inh)
C[C@@H]1CN([C@@H](C)CO)C(=O)Cc2cc(NC(=O)Nc3cccc4ccccc34)ccc2O[C@@H]1CN(C)Cc1ccc2c(c1)OCO2	NOMO-1 viab 97
CCOc1ccc(Nc2nc(CSc3nc4ccccc4c(=O)n3-c3ccccc3)cs2)cc1	none (no result: Hedgehog inh)
CC(NS(=O)(=O)c1ccc(Br)cc1)C(=O)Nc1cccc(F)c1 (stereo not given)	none (no result: Hedgehog inh)
CCCc1cc(=O)[nH]c(Nc2nc(C)c3ccc(OC)cc3n2)n1	none (no result: Hedgehog inh)
O=C1S/C(=C\c2ccc(N3CCOCC3)o2)C(=O)N1c1ccccc1	NOMO-1 viab 132.2 (no result: Hedgehog inh)
C[C@@H]1CCCCO[C@H](CN(C)Cc2ccc(Cl)c(Cl)c2)[C@@H](C)CN([C@H](C)CO)C(=O)c2cc(NS(=O)(=O)c3cccs3)ccc2O1	none
CCOc1ccccc1NC(=O)c1ccsc1NC(=O)c1cc2ccccc2oc1=O	none (no result: Hedgehog inh)
Cc1coc(C)c1C(=O)CC1(O)C(=O)N(Cc2ccccc2)c2ccccc21 (stereo not given)	none (no result: Hedgehog inh)
C[C@H](CO)N1C[C@H](C)[C@H](CN(C)C(=O)NC2CCCCC2)Oc2c(NS(=O)(=O)c3ccc(Cl)cc3)cccc2C1=O	Hedgehog inh 100, NOMO-1 viab 88
Cc1ccc(S(=O)(=O)NC(C)C(=O)Nc2cc([N+](=O)[O-])ccc2C)cc1 (stereo not given)	none (no result: Hedgehog inh)
C[C@H]1CN([C@@H](C)CO)C(=O)c2cccc(NC(=O)Nc3ccc(F)cc3)c2O[C@H]1CN(C)C(=O)Nc1cccc2ccccc12	none
COc1cc(NC(=O)COc2ccccc2Cl)ccc1NC(=O)c1cc2ccccc2o1	NOMO-1 viab 104 (no result: Hedgehog inh)
C[C@@H]1CN([C@H](C)CO)C(=O)c2cc(NC(=O)Nc3ccc(F)cc3)ccc2O[C@H]1CN(C)Cc1ccc(-c2ccccc2)cc1	NOMO-1 viab 126 (no result: Hedgehog inh)
COC(=O)c1ccc(Cl)c(NC(=O)CSc2nc(-c3ccccc3)cc(C(F)(F)F)n2)c1	NOMO-1 viab 113 (no result: Hedgehog inh)
O=C(CC1(O)C(=O)N(Cc2ccccc2)c2ccccc21)c1cc2ccccc2oc1=O (stereo not given)	NOMO-1 viab 105 (no result: Hedgehog inh)
COc1cc2c(c(OC)c1OC)c(=O)c1ccccc1n2C	none (no result: MITF inhib, NOMO-1 viab)
COc1ccc(-n2c(Cn3ncc4ccccc4c3=O)n[nH]c2=S)cc1	none (no result: Hedgehog inh)
C[C@@H]1CN([C@H](C)CO)C(=O)c2cc(NS(=O)(=O)c3ccc(Cl)cc3)ccc2O[C@@H]1CN(C)Cc1ccc(Cl)c(Cl)c1	NOMO-1 viab 90
C[C@H](CO)N1C[C@H](C)[C@@H](CN(C)Cc2ccc(Oc3ccccc3)cc2)Oc2ccc(NC(=O)Nc3ccc4c(c3)OCO4)cc2C1=O	none (no result: Hedgehog inh)
CC1(C)CC[C@]2(C(=O)O[C@@H]3O[C@H](CO)[C@@H](O)[C@H](O)[C@H]3O)CC[C@]3(C)C(=CCC4[C@@]5(C)C[C@@H](O)[C@H](O)[C@@](C)(CO)C5CC[C@]43C)C2C1 (stereo not given in full)	none
Cc1noc(C)c1NC(=O)Nc1cccc2c1O[C@@H](CN(C)S(C)(=O)=O)[C@@H](C)CN([C@@H](C)CO)C2=O	NOMO-1 viab 102
O=C(CSc1ncccn1)Nc1ccc(Cl)cc1	none (no result: Hedgehog inh)
Cn1c(SCC(=O)Nc2cccc3ccccc23)nnc1-c1cccs1	none (no result: Hedgehog inh)
Cc1cc2ccccc2n2c(SCC(=O)NCc3ccco3)nnc12	NOMO-1 viab 111 (no result: Hedgehog inh)
C[C@H]1CN([C@@H](C)CO)C(=O)c2cc(NC(=O)Nc3ccc(F)cc3)ccc2O[C@H]1CN(C)Cc1ccc(C(=O)Nc2ccccc2N)cc1	NOMO-1 viab inconclusive (no result: Hedgehog inh)
O=S(=O)(c1ccc(Cl)cc1)N1CCN(C(=S)NCc2ccco2)CC1	none (no result: Hedgehog inh)
C[C@@H]1CN([C@H](C)CO)C(=O)c2cccc(NC(=O)C3CCCCC3)c2O[C@H]1CN(C)S(=O)(=O)c1ccc(F)cc1	none
Cc1cc([N+](=O)[O-])ccc1NC(=O)CSc1nnnn1-c1ccccc1	none (no result: Hedgehog inh)

Assay outcomes as filed in PubChem.
